Source: PubChem BioAssay (National Center for Advancing Translational Sciences (NCATS))
CtBP-E1A blk: CtBP/E1A binding inhibition; AlphaScreen GST-E1A/His-CtBP binding, 1536-well; hits give low values; 0.49% of 340,000 active; activity change, % (test concentration not listed); in the data active = activity change below about -65%; inconclusive = mostly about -30% to -63%
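In 5 uL wells, 23 nL compound meets equimolar GST-E1A and His-CtBP (5X stock 125 nM each) for 2 h, 37 °C. Beads (5X, 50 ug/mL) then 1 h, 37 °C, dark.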
USP2a inh: inhibitors of human ubiquitin-specific protease USP2a | O75604 | USP2 core, Ub-CHOP2 coupled fluorogenic reporter, 485/531 | Potency, µM (doses to about 38.3 µM), most hits filed as inhibitors | 0.01% of 330,000 active | AID 463254
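Cell-free coupled assay: 10nM USP2 core preincubated 30min RT with compound in Tris-HCl pH 8.0/CaCl2/CHAPS buffer, then 25nM Ub-CHOP2 and 25nM reporter substrate; fluorescence (Ex 485/Em 531) read after 60min RT, normalized to NEM inhibition, concentration-response curves fitted.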
Eya2 inh: Eya2 (human) phosphatase inhibition; O00167; recombinant Eya2, OMFP fluorescence dephosphorylation (OMFP is methylfluorescein phosphate); Potency, µM (doses to about 76.9 µM), actives largely listed as inhibitors; 0.006% of 330,000 active
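Eya2 protein (added as 0.2 uM solution) was preincubated with compound for 10 min at ambient temperature in 50 mM HEPES pH 7.5, 50 mM NaCl, 5 uM MgCl2, 0.05% BSA, 1 mM DTT. OMFP (added at 50 uM) then reacted 10 min; fluorescence read at 485/525 nm.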
PI4K2A block: PI4K2A (human) kinase inhibition; Q9BTU6; purified PI4K2A, ADP-Glo luminescence, 1 h; hits give low values; activity change, negative = inhibition, % at 76.9 µM; 0.13% of 420,000 active; AID 1346378; in the data active = activity change below about -50%; inconclusive = mostly about -30% to -49%
Target sequence (Q9BTU6 whole entry, looked up): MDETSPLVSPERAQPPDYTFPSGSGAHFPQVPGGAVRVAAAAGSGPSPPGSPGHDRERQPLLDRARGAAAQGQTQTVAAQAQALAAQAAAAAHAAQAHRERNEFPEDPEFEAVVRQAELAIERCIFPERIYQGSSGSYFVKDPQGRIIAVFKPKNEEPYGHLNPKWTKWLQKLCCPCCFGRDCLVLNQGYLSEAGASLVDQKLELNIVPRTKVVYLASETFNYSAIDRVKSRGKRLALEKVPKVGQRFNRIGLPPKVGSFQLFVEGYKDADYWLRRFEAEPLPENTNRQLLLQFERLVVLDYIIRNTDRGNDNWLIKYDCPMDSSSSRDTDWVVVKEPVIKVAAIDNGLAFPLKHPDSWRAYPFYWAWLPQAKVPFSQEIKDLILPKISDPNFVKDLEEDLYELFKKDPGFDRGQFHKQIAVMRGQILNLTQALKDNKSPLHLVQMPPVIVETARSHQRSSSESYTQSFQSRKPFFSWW
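Compounds are screened against recombinant PI4K2A using PI as substrate and ATP, the latter dispensed at 300 microM. Reactions run one hour at ambient temperature before ADP-Glo detection; full inhibition defined by wells lacking enzyme.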
RGS4 inh: inhibitors of human regulator of G protein signaling 4. P49798. Transcreener GDP fluorescence polarization, RGS4-accelerated GTP hydrolysis. Potency, µM (series often up to 114 µM), usual class: inhibitors. 0.039% of 390,000 active. AID 504845; note: nearly all actives have a fitted effect of over 75% in size
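MLSMR compounds (23 nl, pin-transferred) preincubated 10 min at room temperature with a 500nM (2x) first reagent, then RGS4 at 900nM (2x) plus Transcreener GDP mix added; fluorescence polarization (620/688 nm) read before and after 90 min at 30 °C.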
Six1-Eya2 inh: inhibitors of human Six1/Eya2 interaction | Q15475+O00167 | AlphaScreen GST-Six1/His-Eya2 binding, biochemical; hits give low values | activity change, % (no concentration beside the values) | 0.56% of 360,000 active | AID 651725; in the data active = activity change below about -65%; inconclusive = mostly about -30% to -63%
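Homogeneous AlphaScreen proximity assay pairing GST-Six1 with His-tagged Eya2 (added as 5X mix: 250 nM and 500 nM) in 50 mM Tris pH 8.0, 300 mM NaCl, 1 mM TCEP. Glutathione donor and nickel acceptor beads; 1 h, 37 °C, dark.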
Large screens that a line does not name were inactive; ! = a repeat was not active. An excerpt weighted towards active compounds, which were near 0.72% of everything screened. Unless noted, calls come from the whole dose curve; as a rule, active = well fitted curve in the direction sought with a large enough effect; inconclusive = small, poorly fitted or top-dose-only effect, or another doubt; inactive = no such curve, though single readings can be large; an effect the other way counts as inactive or inconclusive.

O=C(N=Nc1c(O)[nH]c2ccccc12)c1cccs1	CtBP-E1A blk inconclusive
CCN(CC)c1ccc2c(-c3ccc(S(=O)(=O)O)cc3S(=O)(=O)[O-])c3ccc(=[N+](CC)CC)cc-3oc2c1	CtBP-E1A blk inconclusive, USP2a inh inconclusive, Eya2 inh inconclusive, PI4K2A block inconclusive, RGS4 inh inconclusive, Six1-Eya2 inh -66.8
COc1ccc(N(CC(=O)Nc2cccc(C)c2C)S(=O)(=O)c2c(C)n[nH]c2C)cc1	CtBP-E1A blk -66.5, Six1-Eya2 inh inconclusive
Cc1csc2nc(COc3ccc(NC(=O)C(C)C)cc3)cc(=O)n12	none (no result: CtBP-E1A blk, USP2a inh, Eya2 inh, Six1-Eya2 inh)
Cn1c2ccccc2c2n[nH]c(=O)nc21	none
COc1ccc(C(=S)N2CCOCC2)cc1OC(=O)c1cc(OC)c(OC)c(OC)c1	none
Oc1ccc(C=NNC(=S)Nc2ccc(F)cc2)c(O)c1	CtBP-E1A blk -93.3, Six1-Eya2 inh -80.5 (no result: USP2a inh, Eya2 inh)
Brc1ccc(OCc2nc(-c3ccccn3)n[nH]2)cc1	CtBP-E1A blk -92.8, Six1-Eya2 inh -90.6
O=C(N/N=C/c1c(O)ccc2ccccc12)Nc1ccccc1	none (no result: CtBP-E1A blk, USP2a inh, Eya2 inh)
O=C1C=CC(=O)c2c(O)c(CO)c(CO)c(O)c21	PI4K2A block -53, RGS4 inh inconclusive, Six1-Eya2 inh -70 (no result: USP2a inh, Eya2 inh)
CCc1ccc(S(=O)(=O)/N=C2/C=C(Sc3ncn[nH]3)C(=O)c3ccccc32)cc1	PI4K2A block -56.3
O=C(Nc1nc(-c2ccco2)c(-c2ccco2)s1)C1CC(=O)N(c2ccc3c(c2)OCCO3)C1 (stereo unspecified)	USP2a inh inconclusive, PI4K2A block -56, Six1-Eya2 inh inconclusive
O=C(CSCC(=O)Nc1ccccc1)N/N=C/c1c(O)ccc2ccccc12	CtBP-E1A blk -72, Six1-Eya2 inh inconclusive
Oc1ccc(C=NNC(=S)Nc2ccccc2)nc1	CtBP-E1A blk -76.5, Six1-Eya2 inh -96.7 (no result: USP2a inh, Eya2 inh, RGS4 inh)
COc1cc(C(=O)Oc2ccc(Br)cc2C(=S)N2CCOCC2)cc(OC)c1OC	CtBP-E1A blk -71.3, RGS4 inh inconclusive, Six1-Eya2 inh -83.4
CCCCC/C=C\C/C=C\CCCCCCCC(N)=O	RGS4 inh 23.8µM (no result: CtBP-E1A blk, USP2a inh, Eya2 inh, PI4K2A block, Six1-Eya2 inh)
C#CCOCCOCCOCCNc1nc(N2CCN(C(=O)CCCCCCCCCCNC(=O)[C@H](CCCCN)n3cc(C)nn3)CC2)nc(N2CCN(C(=O)CCCCCCCCCCNC(=O)[C@H](CCCN=C(N)N)n3cc(C[C@@H](C)CC)nn3)CC2)n1	USP2a inh 11µM, Eya2 inh 22µM, RGS4 inh inconclusive
O=C(NCCCc1nc2ccccc2n1CCCOc1ccccc1)C1CCCCC1	none (no result: CtBP-E1A blk, USP2a inh, Eya2 inh, PI4K2A block, Six1-Eya2 inh)
NC1=NN=C(N2N=C(c3ccccc3)CC2(O)C(F)(F)F)n2ncnc2C1 (stereo unspecified)	CtBP-E1A blk -70, Six1-Eya2 inh inconclusive
CCCCN(CCCC)C1=C(C(=O)c2ccccc2)N(C)S(=O)(=O)c2ccccc21	none (no result: CtBP-E1A blk, USP2a inh, Eya2 inh, Six1-Eya2 inh)
CCCN1CNc2c(c(=O)[nH]c(=S)n2CCc2ccc(OC)cc2)C1	none (no result: CtBP-E1A blk, USP2a inh, Eya2 inh, PI4K2A block, Six1-Eya2 inh)
Cc1nnc(NC(=O)C2CC(=O)N(c3ccc4c(c3)OCCO4)C2)s1 (stereo unspecified)	none
CC(C)Nc1nnc(SCC(=O)Nc2ccc3c(c2)C(=O)c2ccccc2C3=O)s1	Six1-Eya2 inh -74
CCC(Nc1ccc(-c2nc(-c3ccccn3)no2)cc1[N+](=O)[O-])c1ccccc1 (stereo unspecified)	none (no result: CtBP-E1A blk, USP2a inh, Eya2 inh, Six1-Eya2 inh)
CCCn1cnc2c1c(=O)n(CCCCC(C)=O)c(=O)n2C	RGS4 inh 23.8µM! (no result: CtBP-E1A blk, USP2a inh, Six1-Eya2 inh)
Cc1cccc(NC(=O)c2nc(S(C)(=O)=O)ncc2Cl)c1	RGS4 inh inconclusive (no result: CtBP-E1A blk, USP2a inh, Eya2 inh, Six1-Eya2 inh)
